# The list is not random: actives were taken first. Their share in the collection is about 10%.
# hNpr1 antagonist – human Npr1 receptor antagonism; 76,000 tested, 1.6% active; HEK293 hNpr1 GloSensor cGMP, ANP-stimulated luminescence; Potency, µM (series often up to 46.3 µM), without a hit: at the top dose activity change, negative = inhibition, hits mostly inhibitors; calls by dose curve; also: nearly all actives have a fitted effect of over 60% in size
#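 Compound pre-incubated 30 min at room temperature on GloSensor-loaded HEK293 cells stably carrying hNpr1 and the pGS-40F cGMP biosensor. Stimulation uses hNppA at 0.1 nM final; luminescence is taken at baseline and 20 min post-agonist.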
# Luciferase inh – inhibitors of firefly (Photinus pyralis) luciferase. P08659. purified P. pyralis luciferase, luminescence, biochemical. Potency, µM (series often up to 115 µM), most hits filed as inhibitors. 76,000 tested, 2.5% active; also: nearly all actives have a fitted effect of over 65% in size
#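 FLuc 10nM, D-luciferin 10uM, ATP 10uM, Mg acetate 10mM, Tris acetate pH 7.5, Tween/BSA; cpd qHTS; enzyme added last; CCD luminescence.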
# HEK293 tox – cytotoxic compounds in HEK 293 cells; Potency, µM (highest dose often 115 µM), inactives show top-dose activity change, negative = cytotoxicity, hits mostly inhibitors; 94,000 tested, 6.6% active; HEK 293 viability, ATP luminescence (CellTiter-Glo), 48-72 h; AID 1345083; also: nearly all actives have a fitted effect of over 60% in size
#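 Luminescence from cellular ATP, measured with CellTiter-Glo, indicates HEK 293 viability. Cells plated at 250 cells/well are treated with compound for 48 or 72 hr at 37 degree Celsius before reagent addition.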
# 3T3 cytotox – cytotoxic compounds in NIH 3T3 cells | 94,000 tested, 4.3% active | Potency, µM (titrated, usually from 96.7 µM), inactives show at the top dose activity change, negative = cytotoxicity, usual class: inhibitors | NIH 3T3 viability, CellTiter-Glo ATP luminescence, 48-72 h; also: nearly all actives have a fitted effect of over 55% in size
#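 Cytotoxicity was measured by CellTiter-Glo ATP luminescence after 48 or 72 h compound exposure at 37 °C. Mouse NIH 3T3 fibroblasts were seeded at 400 cells/well and dosed by 23 nL pin transfer.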
# GPT2 inhibitor – inhibitors of human GPT2 alanine aminotransferase. AID 1671188. 100,000 tested, 0.25% active. Q8TD30. Recombinant GPT2, coupled pyruvate oxidase/HRP Amplex Red fluorescence. Potency, µM (series often up to 57.7 µM), for inactives: at the top dose activity change, negative = inhibition, hits mostly inhibitors; also: nearly all actives have a fitted effect of over 60% in size
# Target sequence (Q8TD30 whole entry, looked up): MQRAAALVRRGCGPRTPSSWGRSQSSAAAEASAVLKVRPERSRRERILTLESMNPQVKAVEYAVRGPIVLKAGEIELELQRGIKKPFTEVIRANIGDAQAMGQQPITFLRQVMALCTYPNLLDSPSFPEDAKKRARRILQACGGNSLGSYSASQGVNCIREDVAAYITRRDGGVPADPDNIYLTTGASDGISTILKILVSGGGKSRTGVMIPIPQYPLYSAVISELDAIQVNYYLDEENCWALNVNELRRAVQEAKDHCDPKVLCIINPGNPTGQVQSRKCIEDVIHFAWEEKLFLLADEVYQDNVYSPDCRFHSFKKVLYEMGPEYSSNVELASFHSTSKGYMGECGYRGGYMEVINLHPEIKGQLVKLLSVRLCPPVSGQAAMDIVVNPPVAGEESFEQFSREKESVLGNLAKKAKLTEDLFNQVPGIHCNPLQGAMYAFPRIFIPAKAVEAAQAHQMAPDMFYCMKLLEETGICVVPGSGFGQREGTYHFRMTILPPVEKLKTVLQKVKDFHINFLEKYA
#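 Recombinant GPT2 (10ng/uL) with 250uM a-KG and 2mM L-alanine, 30 min at room temperature, in HEPES pH 7.5 buffer. Pyruvate detected by pyruvate oxidase/HRP/Amplex Red fluorescence after 30 min in the dark; AOA (50uM) as positive control.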
# Starred values were filed as active, the others as inactive; i = inactive; ? = inconclusive; nt = no result shown; [ ] = dose if it differs, or a comment. Unless noted, calls follow the shape of the dose curve; as a rule, active = well fitted curve in the direction sought with a large enough effect; inconclusive = small, poorly fitted or top-dose-only effect, or another doubt; inactive = no such curve, though single readings can be large; an effect the other way counts as inactive or inconclusive. % is scaled to controls: 0 for no effect and ±100 for the full control effect; potency is read from the fitted curve at half-maximal effect.
SMILES,hNpr1 antagonist,Luciferase inh,HEK293 tox,3T3 cytotox,GPT2 inhibitor
CNC(=O)C1CCCN1Cc1ccc(-c2cc(C)cc(C)c2)cc1 (stereo not given),nt,nt,?,?,i
COc1ccc(CN2Cc3[nH]cnc3C[C@H]2C(=O)NC2CCCCC2)c2ccccc12,-19%[70.6 µM],i,?,63µM*,1%[88.5 µM]
Cn1ncc2c(C(=O)NCCc3ccc(F)cc3)cc(-c3ccc(C(F)(F)F)cc3)nc21,nt,nt,i,-12%,nt
CC(C)(C)NC(=O)NCc1nnc2n1C(C(=O)NCc1ccc(F)cc1)CC2 (stereo not given),nt,nt,-14%,-22%,4%
Cc1ccsc1C(=O)Nc1ccc2ncnc(N3CCCCC3)c2c1,?,i,32µM*,35µM*,-1%
Cc1nc(N2CCC(C(=O)O)(n3cccn3)CC2)cc(-n2cccn2)n1,-4%,i,4%,0%,i
CCOC(=O)C1CCCN(C(=O)c2cc(C(C)(C)C)nc3c2cnn3C)C1 (stereo not given),nt,nt,?,?,-17%
COCC(=O)NC1CCCN(c2ccnc3ccnn23)C1 (stereo not given),nt,nt,i,-4%[138 µM],-18%[88.5 µM]
COc1ccc(-c2cc(N3CCCN(C(=O)c4cc5ccccc5[nH]4)CC3)n[nH]2)cc1,-19%,?,45µM*,35µM*,i
O=C(c1ccsc1)N1CCCC(CN2CCCC2)CC1 (stereo not given),-2%,i,i,1%,i
CC[C@H]1CN(C(=O)Nc2cccc(C(F)(F)F)c2)CC[C@H]1CC(=O)Nc1ccccc1,-8%[70.6 µM],i,50µM*,?,?
O=C(NC1CCCc2c1[nH]c1ccccc21)c1ccco1 (stereo not given),-5%,i,?,?,i
O=C(C1CC1)N1CCC(Cc2nc(-c3ccc(F)cc3)no2)CC1,?,i,?,?,-2%
OCc1ccc(CN2C[C@H](O)C[C@H]2c2nc(-c3ccc4c(c3)OCO4)no2)o1,-13%[70.6 µM],18µM*,-16%[172 µM],-28%[174 µM],?
FC(F)(F)c1ccc(CN2CC[C@H](c3nc4ccc(C(F)(F)F)cc4[nH]3)C2)cc1,?,?,35µM*,32µM*,-22%[88.5 µM]
CCn1c2c(c(=O)n1Cc1ccccc1)CCN(Cc1cncc(OC)c1)C2,1%[70.6 µM],i,4%[172 µM],79µM*,i
O=C(Cc1ccc(Br)cc1)N1CCCN(C(=O)C2CC2)c2ccccc21,-2%,i,?,?,-16%
COc1cc(NC(=O)c2cc3n(n2)CC(c2ccc(Cl)cc2)OC3)cc(OC)c1OC (stereo not given),-22%,i,45µM*,?,-15%
O=C(Nc1ccc(Cl)cc1)NC1CCN(c2nc3ncccc3o2)C1 (stereo not given),nt,nt,2%,-30%,0%
Cc1nnc(-c2cc(-c3cccc(O)c3)ccn2)n1CCc1ccccc1,-14%[70.6 µM],i,?,100µM*,?
Cc1ccc(C(=O)N2CCC(C(=O)N3CCC(N4CCOC4=O)CC3)CC2)cc1,nt,nt,i,0%,-7%
COc1ccc(-c2cc3c(=O)n(CCNC(=O)c4sccc4C)ccn3n2)cc1,-13%,4.5µM*,?,-18%,-3%
O=C(Nc1ccc(F)cc1)c1ccc2oc(-c3ccnc(Cl)c3)nc2c1,nt,nt,?,?,i
CC(=O)NCc1nnc2n1C(C(=O)NCc1ccccc1Cl)CC2 (stereo not given),nt,nt,-39%[172 µM],?,i
O=C1CCCCN1CCNc1ccc(-c2nc(-c3ccccc3F)no2)cn1,-29%,14µM*,?,?,i
SMILES,hNpr1 antagonist,Luciferase inh,HEK293 tox,3T3 cytotox,GPT2 inhibitor
Cc1cccc(CC(=O)N2CCCCCC2c2nnc(-c3ccccc3)o2)c1 (stereo not given),-2%,i,79µM*,?,5%
Cc1cc(N2CCC(NCc3nc[nH]c3C)CC2)nc(-c2ccccc2O)n1,-2%,i,?,35µM*,i
CCOC(=O)[C@H]1C[C@]2(CCCCN(CCOC)C2=O)N(C(=O)C2CCCC2)[C@H]1c1ccco1,nt,nt,?,-9%,nt
Cc1cccc(CNC(=O)c2ccc3c(c2)N(C)C2CCCCCN2C3=O)c1 (stereo not given),4%,i,?,-17%,i
O=C(C1CCCC1)N1CC(N(Cc2ccccn2)C(=O)Nc2ccccc2)C1,nt,nt,-24%,?,i
COc1ccc(OC)c(NC(=O)N2C[C@@H](F)C[C@H]2C(=O)N2CCCCC2)c1,4%,i,-11%,11µM*,2%
COc1ccc2nc(C[C@@H]3C[C@@H](C(C)C)[C@H](CNC(=O)C4CCCCC4)C=C3C)[nH]c2c1,-29%[70.6 µM],i,50µM*,56µM*,2%[88.5 µM]
O=C(Nc1ccccc1)N1CCc2nn(Cc3ccccc3)c(=O)n2CC1,nt,nt,-9%,-21%,i
NC(=O)c1ccc(-c2nc3c([nH]2)CN(c2ncnc4ccsc24)CC3)cc1,-16%,i,32µM*,-10%,-2%
O=C(Nc1cccc(C(F)(F)F)c1)c1nc2c(o1)CCN(Cc1ccccc1)CC2,0%[70.6 µM],i,?,?,?
Cc1cc(-c2nc3ccncc3[nH]2)c(C)o1,0%[70.6 µM],45µM*,?,?,?
COc1cccc(CNC(=O)c2c(C)oc3ccn(Cc4ccc(F)cc4)c(=O)c23)c1,-19%,i,40µM*,?,i
COc1ccc(Nc2ccnc(N3CCC(NC(=O)Cc4ccc(F)cc4)CC3)n2)cc1,nt,nt,40µM*,?,i
CC(=O)N1CCN(C[C@@H]2C=C(C)[C@H](Cc3nnc(-c4cncn4C)o3)C[C@H]2C(C)C)CC1,1%,i,?,?,3%
N#Cc1cccc(CN2Cc3[nH]cnc3C[C@H]2c2nc(-c3ccc(OC(F)(F)F)cc3)no2)c1,-27%,?,?,?,-15%
COC(=O)NC1CCN(Cc2cccc(-c3ccc(SC)cc3)c2)CC1,nt,nt,?,32µM*,nt
O=C(NCc1ccc(Cl)cc1)c1ccc2nnc(-c3cccc(C(F)(F)F)c3)n2c1,nt,nt,14µM*,?,i
COc1cccc(N2C(=O)NC(=NC3CCCC3)C23CCCN(Cc2ccccc2)C3)c1 (stereo not given),nt,nt,?,?,i
CCN(CC)C(=O)C[C@@H]1CCNC[C@@H]1Cc1cc(-c2ccccn2)on1,-4%[70.6 µM],i,1%[172 µM],-25%[174 µM],-19%[88.5 µM]
